Measurements from PubChem BioAssay AID1159580 (chemical genetic matrix, 2015).
Out of some 5,500 compounds screened, about 2,000 (36%) were called active. About 18% were inconclusive and are not listed. Rule as the data show it: active = normalized growth mostly below about 0.91 (no sharp cut-off); inconclusive = no clear call, values can overlap the other calls; inactive = mostly above about 0.92. The list shows a part of the results.

Assay: chemical genetic growth profiling, strain panel (AID 1159580);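 also: tested at 20 µM; growth read once vehicle control cultures reached saturation at 30 °C; 1 = growth at the plate median or of vehicle wells; lower values mean less growth of the strain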
Conditions: S. cerevisiae deletion strains, growth OD

Measured: normalized growth

CC(/C=N\O)=N/Nc1ccccc1
active: locus YKL190W, strain CNB1, hits give low values 0.887 | locus YLR039C, strain RIC1, hits give low values 0.324 | locus YLR262C, strain YPT6, hits give low values 0.253 | locus YML094W, strain GIM5, hits give low values 0.841 | locus YOL006C, strain TOP1, hits give low values 0.527
inactive: locus YAL013W, strain DEP1, hits give low values 0.969 | locus YBR229C, strain ROT2, hits give low values 0.938 | locus YDL101C, strain DUN1, hits give low values 1.01 | locus YDL134C, strain PPH21, hits give low values 0.975 | locus YDR150W, strain NUM1, hits give low values 0.932 | locus YEL061C, strain CIN8, hits give low values 0.953 | locus YGR078C, strain PAC10, hits give low values 0.961 | locus YHR030C, strain SLT2, hits give low values 0.774 | locus YHR087W, strain rtc3, hits give low values 0.916 | locus YJR043C, strain POL32, hits give low values 0.974 | locus YJR075W, strain HOC1, hits give low values 0.954 | locus YLR058C, strain SHM2 (second series), hits give low values 0.979 | locus YLR085C, strain ARP6, hits give low values 0.793 | locus YMR219W, strain ESC1, hits give low values 0.955 | locus YMR263W, strain SAP30, hits give low values 0.967 | locus YNL153C, strain GIM3, hits give low values 0.973 | locus YNL298W, strain CLA4 (second series), hits give low values 0.923 | locus YNL322C, strain KRE1, hits give low values 1.01 | locus YNR030W, strain Alg12, hits give low values 0.951 | locus YPL055C, strain LGE1, hits give low values 1.05 | locus YPL241C, strain CIN2, hits give low values 0.907 | locus YPR135W, strain CTF4, hits give low values 0.889
